Assay outcomes from PubChem.
G9a inh: G9a (human) methyltransferase inhibition | Q96KQ7 | G9a H3K9 monomethylation, AlphaScreen, 2 h | Potency, µM (highest dose often 102 µM), without a hit: at the top dose activity, negative = inhibition, hits mostly inhibitors | actives 8.8% (n = 350,000) | AID 504332; also: % is scaled to controls: 0 for no effect and ±100 for the full control effect; nearly all actives have a fitted effect of over 75% in size
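Using a bead-based AlphaScreen, monomethylated H3K9 product from 2 h room-temperature reactions (G9a 20 nM, peptide 500 nM, SAM 20 uM) was detected with 0.5 ug/mL rabbit anti-H3K9me1 antibody.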
HP1b chromo inh: HP1-beta chromodomain-methylated histone interaction inhibition; P83916; AlphaScreen HP1-beta / biotin-H3K9me3 peptide binding; Potency, µM (titrated, usually from 114 µM), for inactives: top-dose activity change, negative = inhibition, most hits filed as inhibitors; actives 0.56% (n = 390,000); AID 540317; also: nearly all actives have a fitted effect of over 70% in size
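Compound inhibition of the preformed complex between 50 nM HP1-beta and 50 nM biotinylated H3K9me3 peptide was read by AlphaScreen. Buffer was PBS pH 7.4 with 0.01% Tween-20. Incubations ran 30 min at room temperature, with 10 ug/mL donor/acceptor beads.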
ALOX12 inh: blocks human arachidonate 12S-lipoxygenase; P18054; Potency, µM (top dose mostly 108 µM), inactives show at the top dose activity change, negative = inhibition, hits mostly inhibitors; purified 12hLO, xylenol orange hydroperoxide absorbance; actives 1.1% (n = 580,000); also: % is scaled to controls: 0 for no effect and ±100 for the full control effect
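Purified human 12hLO at 150 nM in 25 mM Hepes, 0.01% Triton X-100, pH 7.0, preincubated 15 min at room temperature with compound. Reaction started with 40 uM arachidonic acid, 30 min at room temperature. Hydroperoxide measured by Fe-xylenol orange, 573/405 nm absorbance ratio.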
BAZ2B block: inhibitors of human BAZ2B bromodomain | AlphaScreen BAZ2B-H3K14Ac peptide displacement | actives 4.4% (n = 360,000) | Potency, µM (top dose mostly 114 µM), without a hit: at the highest dose activity change, negative = inhibition, hits mostly inhibitors; also: % is scaled to controls: 0 for no effect and ±100 for the full control effect; nearly all actives have a fitted effect of over 60% in size
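Multi-concentration screen (max 110 uM) measuring displacement of acetylated histone H3 peptide from BAZ2B by AlphaScreen, using 50 nM protein, 50 nM peptide and 10 ug/mL streptavidin donor plus Ni-chelate acceptor beads.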
JMJD2A Tudor: blocks the human JMJD2A Tudor domain; AlphaScreen JMJD2A-Tudor / H3K4me3 peptide binding; Potency, µM (highest dose often 114 µM), for the others: at the highest dose activity change, negative = inhibition, most hits filed as inhibitors; O75164; actives 4.4% (n = 390,000); AID 504339; also: % is scaled to controls: 0 for no effect and ±100 for the full control effect; nearly all actives have a fitted effect of over 50% in size
Sfp inh: blocks B. subtilis Sfp PPTase activity; Q9F4F7; Biochemical Sfp PPTase activity, qHTS; Potency, µM, for inactives: largest response in the series, negative = inhibition, actives largely listed as inhibitors; actives 3.5% (n = 310,000); AID 1490;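 also: the enzyme is Sfp with the accession as filed and its product quenches rhodamine fluorescence; 0% = enzyme reaction without inhibitor and -100% = no enzyme wells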
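Step 1, compound plus 15 nM Sfp-PPTase, 15 min, room temperature. Step 2, add rhodamine-CoA (5 uM) and BHQ-2-YbbR (12.5 uM). Step 3, read 525/598 nm fluorescence at 0 and 30 min.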
An asterisk follows results filed as active; ? = inconclusive; / = not tested or not shown; [ ] = remark or other dose. A selection: hits, their analogues and other compounds. The true share with any hit is near 8.7%. Calls follow the shape of the dose curve; as a rule, active = well fitted curve in the direction sought with a large enough effect; inconclusive = small, poorly fitted or top-dose-only effect, or another doubt; inactive = no such curve, though single readings can be large; an effect the other way counts as inactive or inconclusive. Potency is read from the fitted curve at half-maximal effect.

SMILES	G9a inh	HP1b chromo inh	ALOX12 inh	BAZ2B block	JMJD2A Tudor	Sfp inh
O=C1NCCOCCN(C(=O)NC2CCCCC2)[C@@H]2CCCC[C@H]12	/	/	49.1%	/	/	/
Cc1nc(NC(=O)c2ccccc2)sc1-c1csc(Nc2cccc(Cl)c2)n1	50.1µM*	/	/	?	/	1.6%
COCc1ccc2c(c1)c(OC(C)(C)C(=O)NCC[S+](C)(=O)[O-])nn2CCC(C)C	/	/	24.0%[176 µM]	/	/	/
Cc1nn2c(NCCN(C)C)cc(C(C)(C)C)nc2c1-c1ccc(F)cc1	/	/	17.4%	/	/	/
CC1CCN(c2nc(-c3ccco3)c3c(c2C#N)CC(C)(C)OC3)CC1	?	33.0%	?	10.1%	0.7%	14.1µM*
COc1ccc(OC)c(-n2c(=S)[nH]c3c(sc(=S)n3-c3ccccc3C)c2=O)c1	31.3%[59 µM]	-22.1%	0.0%	?	89.1µM*	-5.0%
CCN1CCN(Cc2ccc(NC(=O)c3ccc(C)c(NC(=O)c4nccn4C)c3)cc2C(F)(F)F)CC1	-9.0%[12.7 µM]	33.7%	-0.3%	-28.1%	-12.8%	5.8%
CC1CCc2c(-c3ccccc3O)nc3ccc4ccccc4c3c2C1 (centres undefined)	/	/	-4.0%	/	/	/
O=C(c1ccc(Cl)cc1)N1CC2(CCN(C3COC3)C2)Cc2ccccc21 (centres undefined)	/	/	39.8µM*	/	/	/
Oc1ccc(/C=N/n2c(COc3ccccc3)n[nH]c2=S)c(O)c1	1.78µM*	-13.0%	44.7µM*	-12.7%	-22.1%	56.2µM*
C#CCOCCOCCOCCNc1nc(N2CCN(C(=O)[C@H](CO)n3cc([C@@H](N)C(C)C)nn3)CC2)nc(N2CCN(C(=O)[C@H](CCCCN)n3cc([C@@H](N)[C@H](C)CC)nn3)CC2)n1	/	38.6%	-3.2%	/	-4.3%	/
Cc1ccc(OCc2nc(C3CCCN3)no2)cc1 (centres undefined)	/	/	14.5%	/	/	/
Cc1ccccc1C(=O)Nc1sc(C)c(C)c1C(=O)c1ccccc1	10µM*	?	?	?	?	31.6µM*
Fc1ccc(N/N=C/c2cccnc2)c(F)c1	31.6µM*	18.3%	-8.7%	-26.2%	-24.0%	-6.2%
O=C(c1ccco1)n1nc(-c2ccccc2)nc1SCc1ccccc1	-9.2%	33.3%	0.0%	9.4%	-12.9%	0.0%
Cc1cc(Cl)ccc1NC(=S)Nc1cccnc1	5.9%	3.4%	?	-4.5%	-40.5%	-1.4%
COC(=O)c1cc(C(=O)Nc2nnc(CC(C)(C)C)s2)cc([N+](=O)[O-])c1	44.7µM*	?	12.7%	-7.8%	-27.3%	?
COc1cc(/C=C(\C#N)c2nc3ccccc3[nH]2)ccc1OCc1ccc(C)cc1	/	/	8.5%	/	/	/
O=C1CCN(C(=O)Nc2ccccc2)CCCCCCN1	/	/	43.6%	/	/	/
COc1ccc(CN(C)C2CCN(C)CC2)cc1OC	28.2µM*	1.2%	?	56.2µM*	89.1µM*	5.7%
CCn1c(-c2csc3ccccc23)n[nH]c1=S	2.24µM*	-19.4%	13.9%	-27.6%	12.6µM*	-5.4%
COc1ccc(C(=O)N/C(=C\c2ccccc2)C(=O)NC(CC(C)C)C(=O)O)cc1 (centres undefined)	3.9%	9.2%	-4.9%	-0.5%	-9.4%	14.4%
CC1=C[C@@H](O)CC(C)(C)[C@@H]1/C=C/C(C)=C/C=C/C(C)=C/C=C/C=C(C)/C=C/C=C(C)/C=C/C1=C(C)C[C@H](O)CC1(C)C	?	/	/	/	/	50.1µM*
O=C(O)c1cccc(NC(=O)c2cn(-c3ccccc3)nc2-c2ccncc2)c1	31.6µM*	?	-8.0%	?	-30.7%	-2.1%
O=c1c(N2CCOCC2)c(N2CCOCC2)c1=O	/	51.5%	4.0%	1.0%	-4.4%	-12.6%
SMILES	G9a inh	HP1b chromo inh	ALOX12 inh	BAZ2B block	JMJD2A Tudor	Sfp inh
CCOC(=O)c1ccc(NC(=O)c2cnn3c(=O)c4c(n(CC)c23)CCN(Cc2ccc(OC)cc2)C4)cc1	6.5%[59 µM]	4.8%[57 µM]	-15.5%	-18.2%	-29.4%	/
CCN(CC)c1ccc(NC(=O)C(C)C)cc1	11.2µM*	5.1%	?	-3.4%	?	-1.1%
COc1cc(-c2nc3c4ccccc4nc(=S)n3[nH]2)cc(OC)c1OC	/	19.9%	?	-3.4%	-19.2%	-6.9%
CCOC(=O)c1nc(C)sc1-c1ccnn1S(=O)(=O)c1ccccc1C(F)(F)F	/	17.6%	-7.1%	17.8%	-4.5%	50.1µM*
Cc1ccc(NC(=O)CN(c2ccc(C)cc2)S(=O)(=O)c2cccc3nonc23)cc1	50.1µM*	-0.8%	?	-32.4%	?	12.3%
Cc1ccc(N(Cc2ccccc2)C(=O)c2ccc(F)c(S(=O)(=O)N3CCOCC3)c2)cc1	44.7µM*	-0.7%	-3.7%	-4.1%	-17.1%	/
Cc1cc[n+](-c2[nH]c(=O)sc2/C=N/NC([S-])=Nc2ccccc2)cc1	28.2µM*	?	-26.4%	?	?	-20.8%
Cc1ccc2cc(C(c3nnnn3Cc3ccccc3)N3CCN(c4ccccc4)CC3)c(=O)[nH]c2c1 (centres undefined)	?	-7.4%	?	?	?	?
Cc1ccc(CNS(=O)(=O)c2ccc(CN3C(=O)c4cccnc4C3=O)cc2)o1	-5.9%[0.0925 µM]	22.0%	-4.2%	79.4µM*	-10.6%	-15.4%
COCCN1CCOc2nc(-c3cc(F)cc(OC)c3)ncc2C1=O	/	/	15.1%[176 µM]	/	/	/
Cc1cccc(-c2nn3c(=O)cc(N4CCN(C(=O)COc5ccccc5Cl)CC4)nc3s2)c1	/	/	2.0%	/	/	/
CC(C)CNC(=O)N1CCC(c2noc(C3CC3)n2)C1 (centres undefined)	/	/	21.5%	/	/	/
COc1ccc(C(=O)N/C(=C\c2ccccc2)C(=O)NC(CCSC)C(=O)O)cc1 (centres undefined)	56.2µM*	44.5%	0.0%	9.9%	-1.6%	23.4%
Cn1cc(/C=N/Nc2ccccc2)c2ccccc21	12.6µM*	?	?	39.8µM*	50.1µM*	-2.6%
CCN(CC)S(=O)(=O)c1cccc(-c2n[nH]c(=S)n2C)c1	?	?	-33.7%	-18.8%	17.8µM*	-4.7%
COc1ccccc1-n1c([S-])c(C(=O)Nc2ccccc2C(F)(F)F)[n+]2ccc(C(=O)NCCO)cc12	20µM*	?	-11.3%	-19.4%	?	7.0%
NNc1nc(-c2ccccc2)cc(-c2ccccc2O)n1	7.2%	3.3%	-7.2%	50.1µM*	?	-4.8%
CCOC(=O)c1ccc(NC2=CC(=O)C(=O)c3ccccc32)cc1	?	?	?	?	?	50.1µM*
Fc1ccc(N/N=C/c2ccc(Cl)c(Cl)c2)c(F)c1	/	/	35.5µM*	/	/	/
O=C(Nc1cccn2nc(C3CCC3)nc12)c1ccccn1	/	/	65.3%	/	/	/
CN1[C@@H](CCC(=O)N2CCC(O)CC2)CNC(=O)[C@@H]2[C@H]1CCN2Cc1ccc(O)cc1	/	/	25.5%[176 µM]	/	/	/
O=C(NC(=S)Nc1ccc(CN2CCOCC2)cc1)c1ccccc1[N+](=O)[O-]	?	20.0%	-22.5%	-13.4%	0.7%	-20.4%
